A selection: hits, their analogues and other compounds. The true share with any hit is near 3.4%.
MITF primary: blocks human microphthalmia-associated transcription factor | inhibition, % at 2.6 µM | AlphaScreen MITF homodimerization, bead proximity signal | O75030 | hit rate 0.91% among 650,000; in the data active = inhibition above about 50%;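 note: 0% = vehicle wells with protein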
TEAD-YAP block: TEAD-YAP interaction inhibition; HEK-TIYL cells, TEAD-Gal4/YAP UAS-luciferase luminescence; inhibition, % at 9.12 µM; hit rate 1.4% among 640,000; in the data active = inhibition above about 32%;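 note: 0% = median of test compound wells and 100% = reference inhibitor wells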
GPR151 activ: activates the human receptor GPR151. Q8TDV0. activation, % at 11.2 µM. PathHunter beta-arrestin GPR151 cells, luminescence. hit rate 1% among 650,000. AID 1508602; in the data active = activation above about 4.9%;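 note: 0% = median of compound wells and 100% = cells with positive control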
Target sequence (Q8TDV0 whole entry, looked up): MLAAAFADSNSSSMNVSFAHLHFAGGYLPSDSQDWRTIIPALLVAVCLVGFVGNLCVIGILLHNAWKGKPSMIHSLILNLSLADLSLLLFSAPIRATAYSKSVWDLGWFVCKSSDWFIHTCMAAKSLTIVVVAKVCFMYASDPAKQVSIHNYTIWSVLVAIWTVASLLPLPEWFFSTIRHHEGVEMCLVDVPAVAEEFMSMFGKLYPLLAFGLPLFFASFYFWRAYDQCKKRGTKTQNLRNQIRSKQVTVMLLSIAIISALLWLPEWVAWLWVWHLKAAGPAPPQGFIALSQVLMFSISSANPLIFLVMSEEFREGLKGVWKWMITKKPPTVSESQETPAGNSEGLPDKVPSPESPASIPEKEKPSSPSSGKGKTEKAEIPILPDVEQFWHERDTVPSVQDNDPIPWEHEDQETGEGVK
FBW7 act: activators of human E3 ligase FBW7; normalized activity (activation), % at 26.1 µM; Q969H0; AID 1259310; AlphaScreen FBW7–phospho-cyclin E peptide binding, activator screen; hit rate 0.13% among 650,000; in the data active = normalized activity above about 1.9%;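 note: purified mutant Fbw7 with reduced substrate affinity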
The depositor's hits bear a star.

SMILES | MITF primary | TEAD-YAP block | GPR151 activ | FBW7 act
O=C1CCCC2=C1C(c1ccc(O)cc1)Nc1ccc(C(=O)c3ccccc3)cc1N2 (stereo not given) | 4 | 34* | 0 | 0
COc1cc(OC)cc(C(=O)N/N=C(\C)CC(=O)Nc2ccccc2C(F)(F)F)c1 | -2 | 49* | -2 | 0
CC(=O)Oc1ccc2cc(-c3ccc4c(c3)OCCO4)c(=O)oc2c1 | 10 | 63* | -4 | 0
COc1ccc(C(=O)Nc2cc(C)c(C)s2)cc1 | -9 | 34* | -6 | 0
O=C(Nc1ccc([N+](=O)[O-])cc1Cl)c1cc2ncc(Br)cn2n1 | 6 | -4 | -1 | 0
O=[N+]([O-])c1ccccc1CN1CCc2ccccc2C1 | 21 | 11 | 2 | 0
C=CC(=O)Nc1ccc(Br)cc1 | 6 | 36* | -1 | 0
CC(=O)N[C@@H](Cc1cccc(C)c1)c1nc2ncc(-c3ccncc3)cc2[nH]1 | -4 | 46* | -1 | 0
COc1cc(/C=N/n2cnnc2)ccc1OCc1cccc(C(=O)O)c1 | 37 | 78* | -7 | 0
CCOC(=O)C1=CS/C(=C2/C(=S)C(C)(C)Nc3c(OCC)cccc32)S1 | 53* | -5 | 0 | 0
COc1cc(Nc2cc(C)nc(N3CCN(c4ccccn4)CC3)n2)cc(OC)c1OC | 4 | 53* | 3 | 0
O=C(Nc1ccc(O)cc1)c1ccc([N+](=O)[O-])cc1 | 11 | 55* | 1 | 0
CC(CC(=O)Nc1ccc(F)cc1F)S(=O)(=O)c1ccc2c(c1)OCC(=O)N2 (stereo not given) | 10 | 4 | 0 | 0
COc1ccc(Br)cc1/C=C1\C(=O)ON=C1C | 65* | -5 | -1 | 0
COc1ccc(Nc2nc(C)cc(C)n2)c(OC)c1 | 12 | 3 | 0 | 0
O=C1/C(=C/c2ccco2)SC(=S)N1c1cccnc1 | 68* | -11 | -2 | 0
CNC(=O)c1ccccc1Nc1cc(Nc2ncccn2)ncc1C(F)(F)F | 21 | 24 | -1 | 0
COc1ccc(/C=C2/SC(=S)N(NS(=O)(=O)c3ccccc3)C2=O)cc1 | -7 | -2 | 1 | 0
c1cncc(Nc2nc(Nc3ccc(N4CCOCC4)cc3)c3[nH]cnc3n2)c1 | 3 | 37* | 1 | 0
Cc1ccc(CN2CCN(CC3CC=CCC3)CC2)cc1 (stereo not given) | 22 | 3 | 0 | 0
COC(=O)N/N=C/c1ccc(Br)s1 | -5 | -11 | -1 | 0
C=CCOC(=O)C1=C(C)NC(S)=C(C#N)C1c1cccs1 (stereo not given) | -6 | 4 | -1 | 0
Cc1cc(C)nc(SCC(=O)Nc2nnc(-c3ccccc3)s2)n1 | -2 | -11 | -1 | 0
COc1ccc(NC(=O)CN2CCC(c3nc4cc(C)c(C)cc4[nH]3)CC2)cc1 | -6 | -16 | 0 | 0
N/C(=N\OC(=O)/C=C/c1ccccc1Cl)c1ccccn1 | -5 | 74* | -6 | 0
SMILES | MITF primary | TEAD-YAP block | GPR151 activ | FBW7 act
O=C(NCCc1nnc2n1CCN(Cc1cccc3ccccc13)CC2)C1CCCO1 (stereo not given) | -18 | -5 | 2 | 0
COc1ccc(OS(=O)(=O)c2cc(C)ccc2OC)cc1 | -6 | 48* | -1 | 0
O=C(CNC1CCCC1)Nc1ccc(C(=O)N2CCCCC2)cc1 | 46 | 2 | -1 | 0
CCCC(=O)Nc1nnc(-c2ccc(Cl)s2)o1 | -6 | -21 | 1 | 0
CCCC(=O)NC(=S)Nc1cc(Cl)ccc1N1CCN(C(=O)CC)CC1 | 9 | -14 | 1 | 0
O=C(NC1CC1)c1ccc(-c2nc(C(=O)Nc3ccc(Oc4ccccc4)cc3)cs2)cc1 | 6 | 33* | 1 | 0
O=C(COC(=O)c1cccc(N2C(=O)c3ccccc3C2=O)c1)c1ccccc1 | 5 | -28 | 2 | 0
CCN(CC)c1ccc(NS(=O)(=O)c2cc(C(=O)O)ccc2OC)cc1 | 5 | -5 | -1 | 0
CCOc1cc(/C=N/NC(=O)Cn2c(-c3nonc3N)nc3ccccc32)ccc1O | 6 | 46* | 0 | 0
CCOC(=O)C1CCN(C(=O)/C=C/c2ccc([N+](=O)[O-])cc2)CC1 | 14 | -13 | 0 | 0
COc1nc(NCCN(C(C)C)C(C)C)nc(-c2ccccc2)n1 | 6 | 4 | 0 | 0
COc1cc(Nc2nc(SCC(=O)NCCC(C)C)nc3ccccc23)cc(OC)c1 | 3 | -3 | -1 | 0
CC(=O)Nc1ccc(NC(=O)c2cc(C)nc3ccc(C)cc23)cc1 | -9 | 35* | 1 | 0
O=C(NCCc1ccccc1)c1ccc(OC2CCN(C(=O)c3ccco3)CC2)cc1 | -13 | 83* | -1 | 0
O=c1nc(/C=C/c2ccc(F)cc2F)cc(C(F)(F)F)[nH]1 | 15 | 7 | -1 | 0
CCCCCOc1ccccc1/C=C1/C(=O)ON=C1c1ccccc1 | 62* | -6 | -1 | 0
Cc1ccc(S(N)(=O)=O)cc1NC(=O)CCCOc1ccc(Cl)cc1Cl | -16 | -5 | 1 | 0
CCS(=O)(=O)c1ncc(Cl)c(C(=O)Nc2ccc(Cl)cc2)n1 | -5 | 28 | -2 | 0
N#Cc1ccc(-c2cnc3ccc(NCCCO)nn23)cc1 | -17 | 50* | 0 | 0
CCOc1ccc(S(=O)(=O)N(C(=O)c2ccncc2)c2ccc3oc(C)c(C(=O)OC)c3c2)cc1 | -8 | 64* | 3 | 0
Cc1ccc(CCn2c(C)c(C)c3ccccc32)cn1 | 9 | -3 | 3 | 1
CN1C(=O)S/C(=C/c2ccc(OCc3cccc(C(=O)O)c3)cc2)C1=O | 11 | -30 | 2 | 1
O=C(CCc1cccc(Oc2ccc(F)cc2)c1)NCC1CCCO1 (stereo not given) | 6 | 0 | 1 | 0
O=S(=O)(c1cccc(Cl)c1)N1CCC(c2nc3ccccc3[nH]2)CC1 | -8 | 18 | 0 | 0
Cc1ccccc1Nc1nc2ccc([N+](=O)[O-])cc2nc1Nc1ccccc1C | 2 | 7 | 1 | 0
SMILES | MITF primary | TEAD-YAP block | GPR151 activ | FBW7 act
Cc1ccc(NS(=O)(=O)c2cc(C(=O)Nc3ccccc3)ccc2Br)cc1 | -6 | 39* | 1 | 0
CC(C)c1ccc(/C=C2\C(=O)NC(=O)N(c3ccc([N+](=O)[O-])cc3)C2=O)cc1 | 0 | 4 | -1 | 0
CCc1ccc(N2CC(C(=O)Nc3c(C)cc(C)cc3C)CC2=O)cc1 (stereo not given) | 20 | -2 | -1 | 0
COC(=O)C1=CN(Cc2ccc(OC)cc2)C=C(C(=O)OC)C1c1ccccc1F | 1 | 5 | -2 | 1.9*
CC(C)(C)C(C)(O)C#Cc1ccccc1 (stereo not given) | 0 | 83* | -8 | 0
Cc1[nH]n(-c2ccccc2)c(=O)c1/C=N/N/C(=N/c1ccccn1)c1ccccn1 | 52* | 12 | 2 | -1
NCc1nc2ccncc2[nH]1 | -14 | 10 | -2 | 0
CCOC(=O)C(C(C)C)N(Cc1cccc(Cl)c1)S(=O)(=O)c1ccc([N+](=O)[O-])cc1 (stereo not given) | 4 | -9 | 2 | 0
